Experimental data: the supplement of paper PMC6522484
Several values for one entry are separate records, joined by “and”; a condition that tells them apart may be missing. Equal entries are not always repeated. ± gives the standard deviation of the averaged measurements.

Legend:
[1] = tested on: DLD1; experiment: cell viability (CellTiter-Glo) relative to plate median (fraction of plate median); higher = more viable cells; details: 5 µM; treatment time 24 h; reporter: 7TFP
How it was run: (§1)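 After seeding in 384-well plates, colorectal cancer cell lines carrying stable lentiviral TCF/Wnt firefly luciferase reporters (7TFP or TCF4/Wnt) were left 24 h. Library compounds were then added at a final 5 µM for 24 h. A Tecan F500 reader measured firefly luciferase or CellTiterGlo luminescence on parallel plates, with each well normalised to the plate median by webcellHTS2 (additive, no log transformation), and two independent replicates averaged.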

[2] = tested on: HCT116; experiment: as above; details: 5 µM; treatment time 24 h; reporter: TCF4/Wnt
How it was run: as §1

[3] = tested on: SW480; experiment: as above; details: 5 µM; treatment time 24 h; reporter: 7TFP
How it was run: as §1

[4] = tested on: DLD1; experiment: TCF/Wnt firefly luciferase reporter signal relative to plate median (fraction of plate median); higher = higher Wnt reporter signal; details: 5 µM; treatment time 24 h; reporter: 7TFP
How it was run: as §1

[5] = tested on: SW480; experiment: as above; details: 5 µM; treatment time 24 h; reporter: 7TFP
How it was run: as §1

Row | SMILES | cell viability [1] | cell viability [2] | cell viability [3] | TCF/Wnt firefly luciferase reporter signal [4] | TCF/Wnt firefly luciferase reporter signal [5]
1 | CCc1ccc(CCOc2ccc(CC3SC(=O)NC3=O)cc2)nc1 (stereo not given) | 0.923 ± 0.048 | 0.904 ± 0.07 | 0.983 ± 0.096 | 1.015 ± 0.0071 | 1.07 ± 0.057
2 | Cc1cnc(NC(=O)C2=C(O)c3ccccc3S(=O)(=O)N2C)s1 | 1.01 ± 0.04 | 1.05 ± 0.078 | 0.995 ± 0.079 | 1.02 ± 0.031 | 1.03 ± 0.044
3 | O=C(O)c1cc(=O)c(O)c2c(O)c(O)c(O)cc2c1 | 0.948 ± 0.066 | 0.82 ± 0.04 | 1 ± 0.05 | 0.806 ± 0.25 | 0.993 ± 0.12
4 | CCC(C)C(=O)OC1[C@@H]2CC3=C4CC(=O)O[C@@H](c5ccoc5)[C@]4(C)CCC3[C@@](C)(C2=O)[C@@H](CC(=O)OC)C1(C)C (stereo not given in full) | 1.085 ± 0.0071 | 1.19 ± 0.092 | 1.18 ± 0.092 | 1.15 ± 0.15 | 0.938 ± 0.088
5 | CC(=O)c1ccc2c(c1)N(CCCN(C)C)c1ccccc1S2 | 0.976 ± 0.048 | 0.931 ± 0.037 | 0.964 ± 0.016 | 1.06 ± 0.2 | 0.913 ± 0.12
6 | CC(=O)O[C@@H]1CC2C(C)(C)[C@H](O)CC[C@]2(C)C2CC[C@@]3(C)[C@H](c4ccoc4)OC(=O)C4OC43[C@@]21C (stereo partly drawn) [alpha-DIHYDROGEDUNOL] | 1.03 ± 0.028 | 1.01 ± 0.032 | 1.03 | 1.02 ± 0.18 | 0.954 ± 0.025
7 | OCC(O)C(O)C(O)CO (stereo not given) | 0.921 and 1.07 | 0.918 and 1.01 | 0.905 and 0.944 | 1.02 and 1.01 | 1.06 and 1.04
8 | COc1ccc(C2CC(=O)c3ccc(OC)cc3O2)cc1 (stereo not given) | 0.994 ± 0.11 | 1.08 ± 0.021 | 1.05 ± 0.05 | 1.05 ± 0.12 | 0.901 ± 0.021
9 | CC1(C)O[C@@H]2C[C@H]3[C@@H]4C[C@H](F)C5=CC(=O)C=C[C@]5(C)[C@H]4[C@@H](O)C[C@]3(C)[C@]2(C(=O)CO)O1 | 0.996 ± 0.0057 | 1.03 ± 0.055 | 0.978 ± 0.0042 | 0.928 ± 0.0085 | 1.03 ± 0.067
10 | Nc1ncnc2c1ncn2[C@@H]1O[C@H](COP(=O)(O)O)[C@@H](O)[C@H]1O | 0.958 ± 0.025 | 0.983 ± 0.081 | 1.03 ± 0.059 | 1.09 | 0.974 ± 0.12
11 | O=c1[nH]cnc2c1ncn2[C@@H]1O[C@H](CO)[C@@H](O)[C@H]1O | 1.09 ± 0.085 | 1.05 | 0.976 ± 0.028 | 0.975 ± 0.093 | 0.969 ± 0.1
12 | O=c1cc(-c2ccc(O)c(O)c2)oc2cc(O[C@@H]3O[C@H](CO)[C@@H](O)[C@H](O)[C@H]3O)cc(O)c12 [Luteolin-7-O-glucoside (102)] | 0.908 ± 0.058 | 0.957 ± 0.041 | 0.95 ± 0.0028 | 0.861 ± 0.052 | 1.03 ± 0.072
13 | CC(=O)[C@H]1CC[C@H]2[C@@H]3C[C@H](C)C4=CC(=O)CC[C@]4(C)[C@H]3[C@@H](O)C[C@]12C | 0.979 ± 0.12 | 0.981 ± 0.042 | 0.958 ± 0.029 | 1.01 ± 0.069 | 1 ± 0.022
14 | O=C1CC(c2ccc(O)c(O)c2)Oc2cc(O)cc(O)c21 (stereo not given) | 1.04 ± 0.14 | 1.08 ± 0.057 | 0.973 ± 0.095 | 0.912 ± 0.011 | 0.862 ± 0.0014
15 | NC[C@@H]1O[C@@H](O[C@H]2[C@H](O)[C@@H](O[C@H]3O[C@H](CO)[C@@H](O)[C@H](N)[C@H]3O)[C@H](N)C[C@@H]2N)[C@@H](O)[C@H](O)[C@H]1O | 0.986 ± 0.091 | 1.04 ± 0.014 | 0.94 ± 0.0042 | 1.02 ± 0.035 | 0.988 ± 0.031
16 | CN1C(C)(C)CCCC1(C)C | 0.993 ± 0.0099 | 0.939 ± 0.13 | 1.02 ± 0.059 | 0.982 ± 0.011 | 1 ± 0.025
17 | CCN(CC)CCNC(=O)c1cc(Cl)c(N)cc1OC | 1 ± 0.037 | 1.04 ± 0.066 | 0.993 ± 0.025 | 1.14 ± 0.05 | 1 ± 0.069
18 | CC(=O)Nc1ccc(S(=O)(=O)Nc2ccc([N+](=O)[O-])cc2)cc1 | 0.868 ± 0.03 | 0.933 ± 0.12 | 1.02 ± 0.028 | 1.1 ± 0.071 | 1.08 ± 0.042
19 | NC[C@H](O)c1ccc(O)c(O)c1 | 1.02 ± 0.035 | 0.95 ± 0.071 | 1.005 ± 0.0071 | 0.962 ± 0.069 | 0.9835 ± 0.0078
20 | CCNC(=O)CC[C@H](N)C(=O)O | 1.01 ± 0.021 | 1.03 ± 0.06 | 0.998 ± 0.018 | 1.13 ± 0.11 | 1.05 ± 0.014
21 | C[C@]12CCC[C@H](O1)c1c(cc3c(c1O)C(=O)c1c(O)cc(O)cc1C3=O)O2 [Averufin (Isoform A, Compound ID 7507)] | 1.01 ± 0.12 | 1.05 ± 0.14 | 1.04 ± 0.088 | 0.896 ± 0.16 | 0.972 ± 0.083
22 | C[C@@H]1CC[C@@]23CCC4(C)[C@@](C=CC5[C@@]6(C)CCC(=O)C(C)(C)C6CC[C@]54C)(OC2=O)C3[C@H]1C (stereo not given in full) | 0.982 ± 0.04 | 0.991 ± 0.15 | 0.956 ± 0.018 | 0.836 ± 0.09 | 0.921 ± 0.017
23 | CN(C(=O)C(Cl)Cl)c1ccc(OC(=O)c2ccco2)cc1 | 0.95 ± 0.0014 | 0.879 ± 0.2 | 1.03 ± 0.021 | 0.833 ± 0.14 | 0.934 ± 0.043
24 | N=C(N)NC(=N)Nc1ccccc1 | 0.96 ± 0.014 | 0.969 ± 0.034 | 0.958 ± 0.021 | 0.946 ± 0.052 | 0.99 ± 0.015
25 | CCOc1ccc(C(=O)c2ccc(O)c(O)c2O)cc1 | 0.928 ± 0.13 | 0.97 ± 0.18 | 1 ± 0.052 | 0.964 ± 0.093 | 1.1 ± 0.071
26 | CC(C)CC1NC(=O)C(NC(=O)c2ncccc2O)C(C)OC(=O)C(c2ccccc2)N(C)C(=O)C(C)NC(=O)C(C(C)C(C)C)N(C)C(=O)CN(C)C(=O)C2CCCN2C1=O (single isomer, unassigned; isomere) [Neoviridogrisein II (Isomere)] | 0.904 ± 0.024 | 0.991 ± 0.07 | 1.02 ± 0.03 | 0.918 ± 0.1 | 0.937 ± 0.02
